This note sets out measurements from PubChem BioAssay (NCI).

The structures appear in SMILES notation. Compounds without any hit were thinned out: in the full panel of roughly 83,000, 20% have a hit.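 How to read the values: 0–100, growth inhibition (40 = 60% inhibited); 0, no net growth; -100 to 0, cell death (-40 = 40% of starting cells died; -100 = all dead).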 Values without a mark were called inactive. The source made the active and inactive calls. Rule for the calls: active = growth percent below 10; inactive = the rest.

Common to all, as to assay: NCI-60 one-dose screen, 48 h (100 = growth as untreated, 0 = no growth, -100 = all killed)
For experiment [1], the system named is T-47D breast. Conditions: 10 µM unless noted.
The subject of experiment [2] is BT-549 breast. Conditions: 10 µM unless noted.
In experiment [3] the test system is MDA-MB-435 melanoma. Conditions: 10 µM unless noted.
Experiment [4] concerns SW-620 colon. The following applies: 10 µM unless noted.
Experiment [5] relates to MCF7 breast. Conditions: 10 µM unless noted.
Experiment [6] relates to HCT-116 colon. Conditions: 10 µM unless noted.
Experiment [7] deals with HCC-2998 colon. The following applies: 10 µM.
The subject of experiment [8] is KM12 colon. Conditions: 10 µM unless noted.

`COC(=O)[C@H](C)NC(=O)[C@@H](OC)[C@@H]1Cc2cc3cc(OC4CC(OC5CC(O)C(O)C(C)O5)C(O)C(C)O4)c(C)c(O)c3c(O)c2C(=O)[C@H]1OC1CC(OC2CC(OC3CC(C)(O)C(O)C(C)O3)C(O)C(C)O2)C(O)C(C)O1` (some centres not stated): the growth in experiment [1] was 2.98% (active); in experiment [2] it was -32.5% (active); in experiment [3], -39.3% (active); in experiment [4] it was 10.2%; in experiment [5], 8.55% (active); in experiment [6], 4.37% (active). For the same compound, the growth in experiment [7] was -44% (active); in experiment [8] it was 5.08% (active).

`CCN1CCN(CCCN(C[C@H]2Cc3ccccc3CN2)[C@H]2CCCc3cccnc32)CC1`: the growth in experiment [1] was 103%; in experiment [2], 79.7%; in experiment [3] it was 105%; in experiment [4] it was 89.6%; in experiment [5] it was 100%; in experiment [6] it was 76.4%. The growth in experiment [7] was 102%; in experiment [8] it was 87.1%.

With `N#Cc1c(C(F)(F)F)cc(Nc2ccc3nc(NCCN4CCCC4)oc3c2)n2c1nc1ccccc12`, the growth was 66.9% in experiment [1]; 72.3% in experiment [2]; 90.8% in experiment [3]; 37.4% in experiment [4]; 38.9% in experiment [5]; 17.9% in experiment [6]. In addition, the growth is 68% in experiment [7] and 73.9% in experiment [8].

As to `Nc1c(Cl)cccc1[N+](=O)[O-]`, the growth in experiment [1] was 110%; in experiment [2], 114%; in experiment [3] it was 105%; in experiment [4] it was 94.6%; in experiment [5], 99.1%; in experiment [6], 112%. The growth is 105% in experiment [7] and 107% in experiment [8].

Regarding `Cc1cc(Nc2cc(N3CCN(C)CC3)nc(Sc3ccc(NC(=O)C4CC4)cc3)n2)n[nH]1`, the growth in experiment [1] is 33.1%; in experiment [2] it was 23.5%; in experiment [3], 27.6%; in experiment [4], 19.3%; in experiment [5], 28.5%; in experiment [6], 18.3%. Also, the growth in experiment [7] is 33.9%; in experiment [8] it was 6.38% (active).

In the case of `O=CC(OC(=O)c1ccccc1)C(OC(=O)c1ccccc1)C(COC(c1ccccc1)(c1ccccc1)c1ccccc1)OC(=O)c1ccccc1` (configuration not stated), the growth is 25.6% in experiment [1]; 65.6% in experiment [2]; 45.7% in experiment [3]; -37.6% (active) in experiment [4]; 36.6% in experiment [5]; 7.51% (active) in experiment [6]. In addition, the growth in experiment [7] is 96.6%; in experiment [8], 61%.

For `Cn1ccnc1C(=O)/C=C/c1ccc(CC(=O)Nc2ccc(Br)cc2)cc1`, the growth in experiment [1] was 4.43% (active); in experiment [2], 12.1%; in experiment [3] it was 45.6%; in experiment [4], 4.81% (active); in experiment [5], 12%; in experiment [6], 12%. The growth in experiment [7] is 15.3%; in experiment [8] it was 4.87% (active).

Consider `Cc1ccc(-c2nc3ccc(Cl)cn3c2NC2CCCCC2)o1`, for which the growth in experiment [1] is 58.1%; in experiment [2] it was 105%; in experiment [3] it was 97.2%; in experiment [4], 82.9%; in experiment [5], 72.1%; in experiment [6], 56.1%. Moreover, the growth in experiment [7] is 102%; in experiment [8], 89.2%.

Take `COc1cc(NCCCN)c2ncccc2c1`: the growth in experiment [1] is 91.9%; in experiment [2], 74.9%; in experiment [3], 83.8%; in experiment [4] it was 79.1%; in experiment [5], 90.1%; in experiment [6] it was 60.4%. The figures for the growth in experiment [7] and in experiment [8] were 83.5% and 68.2%, respectively.

Take `O=C(Cc1ccc(/C=C/C(=O)c2ncc[nH]2)cc1)Nc1ccc(S(F)(F)(F)(F)F)cc1`: the growth was 57.6% in experiment [1]; 64.3% in experiment [2]; 56.1% in experiment [3]; 10.4% in experiment [4]; 12.4% in experiment [5]; -73.6% (active) in experiment [6]. Also, the growth was 78.9% in experiment [7] and 8.06% (active) in experiment [8].

Consider `Nc1c(C(=O)c2ccccc2)sc2nc(-c3cccs3)cc(-c3cccs3)c12`, for which the growth is 36% in experiment [1]; 50.9% in experiment [2]; -14.4% (active) in experiment [3]; 28.8% in experiment [4]; 45.9% in experiment [5]; 16.8% in experiment [6]. Further, the growth was 72.1% in experiment [7] and 29.1% in experiment [8].

For the compound `C#Cc1cccc(Nc2ncnc3cc4c(cc23)OCCOCCOCCO4)c1`, the growth was 33% in experiment [1]; 50.3% in experiment [2]; 24.6% in experiment [3]; 84.7% in experiment [4]; 56.1% in experiment [5]; 64.7% in experiment [6]. The growth is 97.9% in experiment [7] and 53% in experiment [8].

As to `NC[C@@](O)(c1ccc(Cl)cc1)c1ccc(-c2cn[nH]c2)cc1`, the growth in experiment [1] is -57.9% (active); in experiment [2] it was 14.6%; in experiment [3], 12.2%; in experiment [4], 7.7% (active); in experiment [5] it was -22.2% (active); in experiment [6], 0.471% (active). The results for the growth in experiment [7] and in experiment [8] were 12.7% and 16.6%, respectively.

With `Cn1ncc(Cl)c1-c1cc(C(=O)N[C@H](CN)Cc2cccc(F)c2)sc1Cl`, the growth is -24.7% (active) in experiment [1]; -4.28% (active) in experiment [2]; 4.34% (active) in experiment [3]; 39.8% in experiment [4]; -11.7% (active) in experiment [5]; 12.8% in experiment [6]. Besides, the figures for the growth in experiment [7] and in experiment [8] were -78.2% (active) and 1.36% (active), respectively.
